Records with an inconclusive call do not appear. Active and inactive are the calls of the source. Unless noted, calls come from the whole dose curve; as a rule, active = well fitted curve in the direction sought with a large enough effect in the repeat runs; inconclusive = weak or mixed curves; inactive = no such curve, though single readings can be large; an effect the other way counts as inactive or inconclusive.
Legend:
[1] = Human pregnane X receptor (PXR) small molecule agonists, qHTS cell viability counter screen (AID 1346977); note: nearly all actives have a fitted effect of over 50% in size
How it was run: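 After a 5hr pre-incubation, PXR-Luc HepG2 cells received compounds plus positive control in DMSO and were kept 24hr at 37C. Cell viability was quantified by fluorescence from CellTiter-Fluor added for the final hour.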

[2] = Caspase-3/7 induction in HepG2 cells by small molecules, qHTS assay (AID 1346978); note: nearly all actives have a fitted effect of over 15% in size
How it was run: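 Wild-type HepG2 cells, 2,000/well, settled 5 hr at 37 C and 5% CO2, then compound-treated for 17 hr; caspase-3/7 activity read by luminescent Caspase-Glo 3/7 after 30 min at room temperature.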

[3] = Caspase-3/7 induction in CHO-K1 cells by small molecules, qHTS cell viability counter screen (AID 1346979); note: nearly all actives have a fitted effect of over 35% in size
How it was run: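 Multiplexed with Caspase-Glo 3/7 in CHO-K1 cells, this counter screen added CellTiter-Fluor after 16hr of compound exposure and recorded fluorescence 1hr later.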

[4] = Caspase-3/7 induction in HepG2 cells by small molecules, qHTS cell viability counter screen (AID 1346981); note: series mostly up to about 92 µM; nearly all actives have a fitted effect of over 30% in size
How it was run: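 HepG2, WT, 2,000 cells/well; 5 hr pre-incubation 37 C/5% CO2; compound pin-transferred from DMSO; 16 hr exposure; CellTiter-Fluor, 1 hr; fluorescence read.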

[5] = target: Nuclear receptor subfamily 1 group I member 2 (Homo sapiens) (UniProt O75469); test: Human pregnane X receptor (PXR) small molecule agonists, qHTS assay (AID 1346982); note: nearly all actives have a fitted effect of over 35% in size
Sequence of Nuclear receptor subfamily 1 group I member 2 (Homo sapiens) (O75469 whole entry, looked up): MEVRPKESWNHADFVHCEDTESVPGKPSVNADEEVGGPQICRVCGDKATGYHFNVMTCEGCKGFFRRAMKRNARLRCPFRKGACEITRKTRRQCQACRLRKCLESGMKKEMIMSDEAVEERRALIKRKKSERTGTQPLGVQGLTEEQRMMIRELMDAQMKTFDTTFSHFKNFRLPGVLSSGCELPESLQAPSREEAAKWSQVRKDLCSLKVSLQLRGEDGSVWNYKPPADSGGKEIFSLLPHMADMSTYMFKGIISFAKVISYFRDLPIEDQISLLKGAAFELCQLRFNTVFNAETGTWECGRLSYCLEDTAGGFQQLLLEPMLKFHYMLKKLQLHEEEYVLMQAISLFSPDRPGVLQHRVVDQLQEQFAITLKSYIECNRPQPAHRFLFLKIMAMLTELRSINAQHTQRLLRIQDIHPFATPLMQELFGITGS
How it was run: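 Luciferase signal from ONE-Glo (30 min, room temperature) measured activation of hPXR-driven CYP3A4 reporter expression in PXR-Luc HepG2 cells treated with compounds for 24 hr at 37 C.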

[6] = target: Acetylcholinesterase (Homo sapiens) (UniProt P22303); test: Acetylcholinesterase (AChE) small molecule antagonists: colormetric cell-based qHTS assay (AID 1347395; calls by dose curve; note: nearly all actives have a fitted effect of over 30% in size)
Sequence of Acetylcholinesterase (Homo sapiens) (P22303 whole entry, looked up): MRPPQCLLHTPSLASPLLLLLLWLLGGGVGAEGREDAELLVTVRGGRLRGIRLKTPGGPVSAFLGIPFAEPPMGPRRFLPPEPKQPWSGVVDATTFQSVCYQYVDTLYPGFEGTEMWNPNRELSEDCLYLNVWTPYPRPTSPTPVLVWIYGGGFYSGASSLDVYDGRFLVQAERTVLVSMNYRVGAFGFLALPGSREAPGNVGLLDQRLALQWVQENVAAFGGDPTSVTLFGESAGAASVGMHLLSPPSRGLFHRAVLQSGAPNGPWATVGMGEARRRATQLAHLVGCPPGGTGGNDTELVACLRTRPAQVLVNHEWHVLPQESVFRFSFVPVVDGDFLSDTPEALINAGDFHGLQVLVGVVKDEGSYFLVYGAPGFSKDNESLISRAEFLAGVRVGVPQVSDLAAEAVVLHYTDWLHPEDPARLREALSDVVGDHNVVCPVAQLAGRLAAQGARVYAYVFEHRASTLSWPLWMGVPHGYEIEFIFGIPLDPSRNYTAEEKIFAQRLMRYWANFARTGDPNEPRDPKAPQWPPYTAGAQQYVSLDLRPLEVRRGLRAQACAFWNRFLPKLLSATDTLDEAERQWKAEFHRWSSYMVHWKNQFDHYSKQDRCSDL
How it was run: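 In this cell-based qHTS, attached SH-SY5Y cells were treated with test chemicals for 30 min, after which acetylthiocholine hydrolysis was followed by DTNB colour development over 90 min at 37 C.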

[7] = target: Acetylcholinesterase (Homo sapiens) (UniProt P22303); test: Acetylcholinesterase (AChE) small molecule antagonists: enzyme-based qHTS assay (AID 1347397; calls by dose curve; note: nearly all actives have a fitted effect of over 55% in size); settings: Potency: AChE enzyme activity inhibition; outcome: AChE enzyme activity inhibition
How it was run: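 Enzyme inhibition was scored from DTNB-detected thiocholine formed by recombinant human AChE acting on acetylthiocholine. The 30 min compound preincubation and 10 min substrate reaction were both run at room temperature, with DMSO as vehicle control.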

[8] = target: Acetylcholinesterase (Homo sapiens) (UniProt P22303); test: Acetylcholinesterase (AChE) small molecule antagonists: fluorescence cell-based qHTS assay (AID 1347398; calls by dose curve; note: nearly all actives have a fitted effect of over 50% in size); settings: Potency: AChE activity; outcome: AChE activity
How it was run: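 Endogenous acetylcholinesterase of SH-SY5Y neuroblastoma cells is measured in situ. After overnight attachment and 30 min compound exposure, cells receive acetylthiocholine and Thiolite Green; fluorescence is read after 40 min at room temperature.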

[9] = target: Acetylcholinesterase (Homo sapiens) (UniProt P22303); test: Acetylcholinesterase (AChE) small molecule antagonists: enzyme-based qHTS assay with human liver microsomes (AID 1347399; calls by dose curve; note: nearly all actives have a fitted effect of over 60% in size); settings: Potency: qHTS inhibition; outcome: qHTS inhibition
How it was run: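 Recombinant human AChE (50 mU/mL in the enzyme mix) and human liver microsomes (0.25 mg/mL final) were preincubated with compound and NADPH (0.25 mg/mL final) for 30 min at 37 C. Acetylthiocholine/DTNB was then added; thiocholine was read colorimetrically after 10 min at room temperature.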

[10] = target: Cytochrome P450 2D6 (Homo sapiens) (UniProt P10635); test: Cytochrome P450 Family 2 Subfamily D Member 6 (CYP2D6) small molecule antagonists: luciferase reporter qHTS assay (AID 1671196); note: nearly all actives have a fitted effect of over 50% in size; note: potency is the fitted concentration of half-maximal effect
Sequence of Cytochrome P450 2D6 (Homo sapiens) (P10635 whole entry, looked up): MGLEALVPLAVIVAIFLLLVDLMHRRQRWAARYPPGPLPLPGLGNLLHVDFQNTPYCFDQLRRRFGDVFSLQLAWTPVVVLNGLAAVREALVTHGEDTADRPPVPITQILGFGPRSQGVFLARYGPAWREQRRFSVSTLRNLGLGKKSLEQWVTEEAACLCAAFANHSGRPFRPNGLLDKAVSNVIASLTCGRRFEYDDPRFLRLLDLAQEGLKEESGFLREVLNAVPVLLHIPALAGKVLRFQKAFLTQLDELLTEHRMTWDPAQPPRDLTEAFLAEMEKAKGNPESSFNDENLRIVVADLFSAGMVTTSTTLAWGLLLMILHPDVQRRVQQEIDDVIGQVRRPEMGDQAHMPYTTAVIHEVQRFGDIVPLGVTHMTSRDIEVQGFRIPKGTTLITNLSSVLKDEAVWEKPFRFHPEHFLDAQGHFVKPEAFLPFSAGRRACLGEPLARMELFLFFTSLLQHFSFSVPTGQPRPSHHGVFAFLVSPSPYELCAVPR
How it was run: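 Read-out is luminescence from luciferin formed by CYP2D6 turnover of a proluciferin substrate, recorded as relative luminescence units. Reactions ran 1 h at room temperature after NADPH regeneration solution was added.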

[11] = target: Cytochrome P450 2C19 (Homo sapiens) (UniProt P33261); test: Cytochrome P450 Family 2 Subfamily C Member 19 (CYP2C19) small molecule antagonists: luciferase reporter qHTS assay (AID 1671197); note: series mostly up to about 120 µM; nearly all actives have a fitted effect of over 65% in size
Sequence of Cytochrome P450 2C19 (Homo sapiens) (P33261 whole entry, looked up): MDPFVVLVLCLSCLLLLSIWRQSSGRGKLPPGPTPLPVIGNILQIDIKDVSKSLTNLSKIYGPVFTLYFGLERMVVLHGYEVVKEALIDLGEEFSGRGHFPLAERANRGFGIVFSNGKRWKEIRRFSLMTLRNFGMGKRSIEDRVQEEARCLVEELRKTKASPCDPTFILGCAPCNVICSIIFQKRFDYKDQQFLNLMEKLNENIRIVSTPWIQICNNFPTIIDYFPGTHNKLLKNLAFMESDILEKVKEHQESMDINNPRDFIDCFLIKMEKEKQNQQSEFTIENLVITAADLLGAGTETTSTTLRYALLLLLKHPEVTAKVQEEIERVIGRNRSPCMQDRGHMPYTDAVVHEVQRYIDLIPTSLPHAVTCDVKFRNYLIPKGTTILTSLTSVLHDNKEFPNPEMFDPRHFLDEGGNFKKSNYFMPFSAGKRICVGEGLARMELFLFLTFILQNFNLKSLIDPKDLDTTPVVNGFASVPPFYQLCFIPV
How it was run: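 P450-Glo CYP2C19 screening system; proluciferin substrate; DMSO compound stocks; 10 min RT preincubation; NADPH regeneration, 1 h at 37C; luciferin detection reagent, 20 min RT; luminescence as RLU.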

[12] = target: Cytochrome P450 1A2 (Homo sapiens) (UniProt P05177); test: Cytochrome P450 Family 1 Subfamily A Member 2 (CYP1A2) small molecule antagonists: luciferase reporter qHTS assay (AID 1671199); note: nearly all actives have a fitted effect of over 50% in size; note: potency is the fitted concentration of half-maximal effect
Sequence of Cytochrome P450 1A2 (Homo sapiens) (P05177 whole entry, looked up): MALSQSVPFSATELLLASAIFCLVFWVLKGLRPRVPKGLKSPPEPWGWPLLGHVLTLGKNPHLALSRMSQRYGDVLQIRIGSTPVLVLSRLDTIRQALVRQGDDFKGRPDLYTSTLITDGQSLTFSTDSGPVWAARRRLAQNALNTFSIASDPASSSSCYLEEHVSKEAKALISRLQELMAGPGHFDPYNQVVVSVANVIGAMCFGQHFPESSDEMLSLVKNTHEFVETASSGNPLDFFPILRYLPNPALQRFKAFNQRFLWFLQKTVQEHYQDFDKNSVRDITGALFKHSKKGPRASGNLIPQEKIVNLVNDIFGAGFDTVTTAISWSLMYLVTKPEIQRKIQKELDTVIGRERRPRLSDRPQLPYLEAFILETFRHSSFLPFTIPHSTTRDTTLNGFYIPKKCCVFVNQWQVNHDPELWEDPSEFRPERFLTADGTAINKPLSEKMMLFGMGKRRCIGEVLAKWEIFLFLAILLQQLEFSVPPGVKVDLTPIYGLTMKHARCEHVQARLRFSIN
How it was run: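 P450-Glo CYP1A2, 1536-well qHTS: enzyme/proluciferin substrate + cpd (DMSO), 10 min RT; NADPH regen, 1 h RT; detection reagent, 20 min; luminescence, RLU.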

[13] = target: Voltage-gated inwardly rectifying potassium channel KCNH2 (Homo sapiens) (UniProt Q12809); test: Human Ether-a-go-go-Related Gene (hERG) channel small molecule antagonists: fluorescence cell-based qHTS assay (AID 1671200)
Sequence of Voltage-gated inwardly rectifying potassium channel KCNH2 (Homo sapiens) (Q12809 whole entry, looked up): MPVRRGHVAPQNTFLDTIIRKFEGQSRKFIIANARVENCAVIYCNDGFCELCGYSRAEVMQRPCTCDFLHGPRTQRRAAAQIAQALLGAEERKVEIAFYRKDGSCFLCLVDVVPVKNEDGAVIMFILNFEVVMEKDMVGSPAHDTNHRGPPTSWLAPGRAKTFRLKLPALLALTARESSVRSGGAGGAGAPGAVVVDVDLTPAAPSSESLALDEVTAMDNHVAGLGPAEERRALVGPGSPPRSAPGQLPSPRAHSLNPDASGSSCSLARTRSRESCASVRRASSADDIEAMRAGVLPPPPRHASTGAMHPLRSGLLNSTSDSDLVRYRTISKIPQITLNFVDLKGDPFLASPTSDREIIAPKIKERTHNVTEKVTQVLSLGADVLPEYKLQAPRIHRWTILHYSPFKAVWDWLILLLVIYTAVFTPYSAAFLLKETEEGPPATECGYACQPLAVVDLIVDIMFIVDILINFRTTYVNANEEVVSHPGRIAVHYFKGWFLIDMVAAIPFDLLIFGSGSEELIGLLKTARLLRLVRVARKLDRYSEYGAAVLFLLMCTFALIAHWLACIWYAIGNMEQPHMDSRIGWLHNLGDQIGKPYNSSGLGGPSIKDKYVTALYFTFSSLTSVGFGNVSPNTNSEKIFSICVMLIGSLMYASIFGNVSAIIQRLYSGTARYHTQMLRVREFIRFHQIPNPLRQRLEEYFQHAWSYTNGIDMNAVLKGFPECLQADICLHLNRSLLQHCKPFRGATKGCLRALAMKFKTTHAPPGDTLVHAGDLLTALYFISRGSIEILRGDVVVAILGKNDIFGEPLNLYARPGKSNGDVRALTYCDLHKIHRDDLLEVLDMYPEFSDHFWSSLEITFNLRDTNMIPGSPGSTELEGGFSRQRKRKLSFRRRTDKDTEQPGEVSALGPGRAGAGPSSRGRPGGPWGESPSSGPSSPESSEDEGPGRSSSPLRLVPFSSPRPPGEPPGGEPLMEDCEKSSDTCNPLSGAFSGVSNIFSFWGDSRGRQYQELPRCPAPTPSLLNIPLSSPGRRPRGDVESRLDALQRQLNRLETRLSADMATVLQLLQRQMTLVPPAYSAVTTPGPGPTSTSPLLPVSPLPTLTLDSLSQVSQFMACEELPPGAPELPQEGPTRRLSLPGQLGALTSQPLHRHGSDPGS
How it was run: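 Cell line hERG-U2OS; dye FluxOR II, 1 h RT dark; Tl+ stimulus; ex 480/em 540 nm, read each second for 2 min.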

[14] = target: Cytochrome P450 3A4 (Homo sapiens) (UniProt P08684); test: Cytochrome P450 Family 3 Subfamily A Member 4 (CYP3A4) small molecule antagonists: luciferase reporter qHTS assay (AID 1671201)
Sequence of Cytochrome P450 3A4 (Homo sapiens) (P08684 whole entry, looked up): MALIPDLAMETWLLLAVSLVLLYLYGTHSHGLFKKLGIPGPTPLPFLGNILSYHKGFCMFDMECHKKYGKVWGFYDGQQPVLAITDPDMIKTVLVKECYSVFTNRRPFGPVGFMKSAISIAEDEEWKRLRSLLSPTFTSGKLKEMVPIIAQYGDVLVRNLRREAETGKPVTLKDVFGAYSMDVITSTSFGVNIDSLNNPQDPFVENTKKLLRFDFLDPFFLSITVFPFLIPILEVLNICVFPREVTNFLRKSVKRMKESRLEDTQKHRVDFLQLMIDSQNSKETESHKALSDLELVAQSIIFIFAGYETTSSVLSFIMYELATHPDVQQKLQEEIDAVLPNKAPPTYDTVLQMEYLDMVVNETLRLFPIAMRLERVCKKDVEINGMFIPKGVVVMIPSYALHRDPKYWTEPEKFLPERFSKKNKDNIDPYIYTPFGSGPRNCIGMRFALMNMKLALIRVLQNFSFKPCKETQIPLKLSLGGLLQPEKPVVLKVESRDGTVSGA
How it was run: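 Room-temperature assay throughout: 10 min compound–enzyme/substrate preincubation, 1 h reaction after NADPH regeneration solution, 20 min detection. Luciferin formed from proluciferin substrate is quantified by luminescence.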

[15] = target: Cytochrome P450 2C9 (Homo sapiens) (UniProt P11712); test: Cytochrome P450 Family 2 Subfamily C Member 9 (CYP2C9) small molecule antagonists: luciferase reporter qHTS assay (AID 1671198)
Sequence of Cytochrome P450 2C9 (Homo sapiens) (P11712 whole entry, looked up): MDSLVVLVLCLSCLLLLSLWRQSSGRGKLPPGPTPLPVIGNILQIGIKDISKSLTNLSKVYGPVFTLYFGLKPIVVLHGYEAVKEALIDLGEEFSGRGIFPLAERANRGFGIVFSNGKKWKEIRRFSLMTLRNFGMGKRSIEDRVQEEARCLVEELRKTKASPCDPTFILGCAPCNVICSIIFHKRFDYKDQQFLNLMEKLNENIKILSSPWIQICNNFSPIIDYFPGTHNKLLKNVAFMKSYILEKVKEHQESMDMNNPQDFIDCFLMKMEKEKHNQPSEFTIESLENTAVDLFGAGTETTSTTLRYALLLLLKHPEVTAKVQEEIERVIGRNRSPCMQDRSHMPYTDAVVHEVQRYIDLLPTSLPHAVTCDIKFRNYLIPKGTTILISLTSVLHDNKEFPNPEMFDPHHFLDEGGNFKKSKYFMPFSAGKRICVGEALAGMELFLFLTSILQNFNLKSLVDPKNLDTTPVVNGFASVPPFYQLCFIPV
How it was run: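 P450-Glo proluciferin substrate with CYP2C9 enzyme; 10 min RT preincubation, then NADPH regeneration 1 h at 37C; luciferin detection reagent 20 min RT, luminescence in relative luminescence units.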

[16] = target: Nuclear receptor subfamily 1 group I member 2 (Rattus norvegicus) (UniProt Q9R1A7); test: Rat pregnane X receptor (rPXR) activation by small molecules, qHTS assay (AID 1346983); settings: rPXR luciferase reporter cells, One-Glo luminescence, 24 h; hits give high values; note: nearly all actives have a fitted effect of over 20% in size
How it was run: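 Cell-based rPXR activation assay: rPXR cells, 2,000 per well, rested 5hr at 37 C, then exposed to compounds in DMSO for 24 hr at 37 C. Luciferase activity read by One-Glo luminescence after 30 min at room temperature.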

[17] = target: Nuclear receptor subfamily 1 group I member 2 (Homo sapiens) (UniProt O75469); test: CYP3A4 induction through human pregnane X receptor (PXR) by small molecules, qHTS assay (AID 1346984); note: nearly all actives have a fitted effect of over 40% in size
How it was run: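 Luminescence readout: luciferase signal after One-Glo (30 min, room temperature), following 3 h at 37C with 3uM final Luciferin-IPA P450 substrate. Cells were DPX-2 (HepG2, PXR/CYP3A4-luc co-transfected) dosed for 24 h.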

[18] = target: Nuclear receptor subfamily 1 group I member 2 (Homo sapiens) (UniProt O75469); test: Human pregnane X receptor (PXR) activation by small molecules, qHTS assay (AID 1346985); note: nearly all actives have a fitted effect of over 40% in size
How it was run: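 DPX-2 cells (HepG2 co-transfected with a PXR response element and a CYP3A4-promoter luciferase construct) were seeded at 2,000 per well, rested 5 hr at 37C, then exposed to DMSO-dissolved compounds for 24 hr. Activation was read as luciferase luminescence.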

[19] = Caspase-3/7 induction in CHO-K1 cells by small molecules, qHTS assay (AID 1346980); note: nearly all actives have a fitted effect of over 15% in size
How it was run: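 Wild-type CHO-K1 cells exposed to compounds for 17hr at 37 C, 5% CO2. Caspase-3/7 activity then measured by Caspase-Glo 3/7 luminescence after 30min at room temperature.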
% is set by controls: 0 for no effect and ±100 for the full control effect.

CC(C)(C)C(=O)Cl
inactive: Potency [1] | outcome [2] | Potency [3] | Potency [4] | Potency [5] | Potency [6] | Potency [7] | Potency [8] | Potency [9] | Potency [10] | Potency [11] | Potency [12] | Potency [13] | Potency [14]

C=C(Cl)CCl
inactive: Potency [1] | outcome [2] | Potency [3] | Potency [4] | Potency [5] | Potency [6] | Potency [7] | Potency [8] | Potency [9] | Potency [10] | Potency [15] | Potency [12] | Potency [13] | Potency [14]

CCN(CC)CCOC(=O)C(O)(c1ccccc1)c1ccccc1
inactive: Potency [1] | outcome [2] | Potency [3] | Potency [4] | Potency [5] | max activation [16] -2.47% | Potency [17] | Potency [18] | Potency [6] | Potency [7] | Potency [8] | Potency [9] | Potency [11] | Potency [12]
active: Potency [10] 3.47 µM

CCNc1nc(NCC)nc(SC)n1
inactive: Potency [1] | outcome [2] | Potency [3] | outcome [19] | Potency [4] | Potency [6] | Potency [8] | Potency [9] | Potency [10] | Potency [15] | Potency [13] | Potency [14]
active: Potency [12] 10 µM

O=C(O)CBr
inactive: Potency [1] | outcome [2] | Potency [3] | Potency [4] | Potency [5] | Potency [6] | Potency [7] | Potency [8] | Potency [9] | Potency [10] | Potency [11] | Potency [15] | Potency [12] | Potency [13] | Potency [14]

C#CC(C)(C)O
inactive: Potency [1] | outcome [2] | Potency [3] | outcome [19] | Potency [4] | Potency [6] | Potency [7] | Potency [8] | Potency [9] | Potency [10] | Potency [11] | Potency [15] | Potency [13] | Potency [14]

— PubChem BioAssay (Tox21)
